In the supplement of paper PMC8728848:
About 410 targets per protein were measured; listed, in parts, are those with the strongest signals and a random draw of the rest.

How the values were obtained:
Assay in all cases: glycan array binding signal (z-score within array); higher = stronger binding
Conditions in all cases: glycan notation: IUPAC condensed, linker removed
[1] = target: Fuc(a1-2)Gal(b1-4)GlcNAc(b1-2)Man(a1-3)[Fuc(a1-2)Gal(b1-4)GlcNAc(b1-2)Man(a1-6)]Man(b1-4)GlcNAc(b1-4)GlcNAc
In short: (§1)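 Glycan array data were curated from 3228 arrays in the Consortium for Functional Glycomics database and kept only where the protein sequence was available. Glycan names were converted to IUPAC-condensed notation, and columns mapping to the same glycan were averaged. The binding signal is a within-array Z-score, averaged across arrays of the same protein sequence at different concentrations or buffers and across linkers. Negative Z-scores can be read as non-binding.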

[2] = target: Fuc(a1-2)Gal(b1-4)[Fuc(a1-3)]GlcNAc(b1-2)Man(a1-3)[Fuc(a1-2)Gal(b1-4)[Fuc(a1-3)]GlcNAc(b1-2)Man(a1-6)]Man(b1-4)GlcNAc(b1-4)GlcNAc
In short: as §1

[3] = target: Fuc(a1-2)[Gal(a1-3)]Gal
In short: as §1

[4] = target: Fuc(a1-2)[Gal(a1-3)]Gal(b1-4)GlcNAc(b1-2)Man(a1-3)[Fuc(a1-2)[Gal(a1-3)]Gal(b1-4)GlcNAc(b1-2)Man(a1-6)]Man(b1-4)GlcNAc(b1-4)GlcNAc
In short: as §1

[5] = target: Fuc(a1-2)[GalNAc(a1-3)]Gal(b1-4)GlcNAc(b1-2)Man(a1-3)[GalNAc(a1-3)[Fuc(a1-2)]Gal(b1-4)GlcNAc(b1-2)Man(a1-6)]Man(b1-4)GlcNAc(b1-4)GlcNAc
In short: as §1

[6] = target: Fuc(a1-2)[GalNAc(a1-3)]Gal(b1-4)GlcNAc(b1-3)Gal(b1-4)GlcNAc
In short: as §1

[7] = target: Fuc(a1-3)[Gal(b1-4)]GlcNAc(b1-2)Man(a1-6)[Gal(b1-4)GlcNAc(b1-2)Man(a1-3)]Man(b1-4)GlcNAc(b1-4)GlcNAc
In short: as §1

[8] = target: Fuc(a1-3)[Gal(b1-4)]GlcNAc6S
In short: as §1

[9] = target: Fuc(a1-3)[Gal3S(b1-4)]GlcNAc
In short: as §1

[10] = target: Gal(a1-3)Gal(b1-4)[Fuc(a1-3)]GlcNAc(b1-2)Man(a1-3)[Gal(a1-3)Gal(b1-4)[Fuc(a1-3)]GlcNAc(b1-2)Man(a1-6)]Man(b1-4)GlcNAc(b1-4)GlcNAc
In short: as §1

[11] = target: Gal(a1-4)Gal(b1-4)GlcNAc
In short: as §1

[12] = target: Gal(b1-2)Gal
In short: as §1

[13] = target: Gal(b1-3)GlcNAc(b1-2)Man(a1-3)[Gal(b1-3)GlcNAc(b1-2)Man(a1-6)]Man(b1-4)GlcNAc(b1-4)GlcNAc
In short: as §1

[14] = target: Gal(b1-3)[Neu5Ac(b2-6)]GalNAc
In short: as §1

[15] = target: Gal(b1-4)GalNAc(a1-3)[Fuc(a1-2)]Gal(b1-4)GlcNAc
In short: as §1

[16] = target: GlcA(b1-6)Gal
In short: as §1

[17] = target: GlcNAc(a1-4)Gal(b1-4)GlcNAc(b1-3)Gal(b1-4)[Fuc(a1-3)]GlcNAc(b1-3)Gal(b1-4)[Fuc(a1-3)]GlcNAc
In short: as §1

[18] = target: Neu5Ac(a2-3)Gal(b1-3)GalNAc
In short: as §1

[19] = target: Neu5Ac(a2-3)Gal(b1-3)GalNAc6S
In short: as §1

[20] = target: Neu5Ac(a2-3)Gal(b1-3)GlcNAc
In short: as §1

[21] = target: Neu5Ac(a2-3)Gal(b1-3)GlcNAc6S
In short: as §1

[22] = target: Neu5Ac(a2-3)Gal(b1-3)[Fuc(a1-4)]GlcNAc(b1-3)Gal(b1-4)[Fuc(a1-3)]GlcNAc
In short: as §1

[23] = target: Neu5Ac(a2-3)Gal(b1-4)GlcNAc(b1-3)Gal(b1-4)GlcNAc(b1-3)Gal(b1-4)GlcNAc
In short: as §1

[24] = target: Neu5Ac(a2-3)Gal(b1-4)[Fuc(a1-3)]GlcNAc(b1-6)[Gal(b1-3)]GalNAc
In short: as §1

[25] = target: Neu5Ac(a2-3)Gal(b1-4)[Fuc(a1-3)]GlcNAc(b1-6)[Neu5Ac(a2-3)Gal(b1-3)]GalNAc
In short: as §1

[26] = target: Neu5Ac(a2-3)GalNAc
In short: as §1

[27] = target: Neu5Ac(a2-6)Gal(b1-4)GlcNAc(b1-2)Man(a1-3)Man(b1-4)GlcNAc(b1-4)GlcNAc
In short: as §1

[28] = target: Neu5Ac(a2-6)Gal(b1-4)GlcNAc6S
In short: as §1

[29] = target: Neu5Ac(b2-6)Gal(b1-4)GlcNAc
In short: as §1

[30] = target: Neu5Gc(a2-3)Gal(b1-4)Glc
In short: as §1

[31] = target: Neu5Gc(a2-6)GalNAc
In short: as §1

B1: Neuropilin-1 (Rattus norvegicus), Q9QWJ9 (protein)
chain: MERGLPLLCATLALALALAGAFRSDKCGGTIKIENPGYLTSPGYPHSYHPSEKCEWLIQAPEPYQRIMINFNPHFDLEDRDCKYDYVEVIDGENEGGRLWGKFCGKIAPSPVVSSGPFLFIKFVSDYETHGAGFSIRYEIFKRGPECSQNYTAPTGVIKSPGFPEKYPNSLECTYIIFAPKMSEIILEFESFDLEQDSNPPGGVFCRYDRLEIWDGFPEVGPHIGRYCGQKTPGRIRSSSGILSMVFYTDSAIAKEGFSANYSVLQSSISEDFKCMEALGMESGEIHSDQITASSQYGTNWSVERSRLNYPENGWTPGEDSYREWIQVDLGLLRFVTAVGTQGAISKETKKKYYVKTYRVDISSNGEDWITLKEGNKAIIFQGNTNPTDVVFGVFPKPLITRFVRIKPASWETGISMRFEVYGCKITDYPCSGMLGMVSGLISDSQITASNQGDRNWMPENIRLVTSRTGWALPPSPHPYINEWLQVDLGDEKIVRGVIIQGGKHRENKVFMRKFKIAYSNNGSDWKMIMDDSKRKAKSFEGNNNYDTPELRAFTPLSTRFIRIYPERATHSGLGLRMELLGCEVEVPTAGPTTPNGNPVDECDDDQANCHSGTGDDFQLTGGTTVLATEKPTIIDSTIQSEFPTYGFNCEFGWGSHKTFCHWEHDSHAQLRWRVLTSKTGPIQDHTGDGNFIYSQADENQKGKVARLVSPVVYSQSSAHCMTFWYHMSGSHVGTLRVKLHYQKPEEYDQLVWMVVGHQGDHWKEGRVLLHKSLKLYQVIFEGEIGKGNLGGIAVDDISINNHIPQEDCAKPTDLDKKNTEIKIDETGSTPGYEEGKGDKNISRKPGNVLKTLDPILITIIAMSALGVLLGAVCGVVLYCACWHNGMSERNLSALENYNFELVDGVKLKKDKLNPQSNYSEA
- glycan array binding signal (z-score) [1]: 7.46
- glycan array binding signal (z-score) [2]: 2.97
- glycan array binding signal (z-score) [3]: -0.352
- glycan array binding signal (z-score) [4]: 7.21
- glycan array binding signal (z-score) [5]: 5.38
- glycan array binding signal (z-score) [6]: -0.035
- glycan array binding signal (z-score) [7]: -0.363
- glycan array binding signal (z-score) [8]: 0.233
- glycan array binding signal (z-score) [9]: -0.201
- glycan array binding signal (z-score) [10]: 4.58
- glycan array binding signal (z-score) [11]: -0.229
- glycan array binding signal (z-score) [12]: -0.273
- glycan array binding signal (z-score) [13]: -0.258
- glycan array binding signal (z-score) [14]: -0.235
- glycan array binding signal (z-score) [15]: 0.018
- glycan array binding signal (z-score) [16]: -0.148
- glycan array binding signal (z-score) [17]: 2.61
- glycan array binding signal (z-score) [18]: -0.323
- glycan array binding signal (z-score) [19]: -0.301
- glycan array binding signal (z-score) [20]: -0.274
- glycan array binding signal (z-score) [21]: -0.371
- glycan array binding signal (z-score) [22]: 0.102
- glycan array binding signal (z-score) [23]: -0.331
- glycan array binding signal (z-score) [24]: 8.12
- glycan array binding signal (z-score) [25]: 4.25
- glycan array binding signal (z-score) [26]: -0.28
- glycan array binding signal (z-score) [27]: -0.309
- glycan array binding signal (z-score) [28]: -0.311
- glycan array binding signal (z-score) [29]: -0.253
- glycan array binding signal (z-score) [30]: -0.189
- glycan array binding signal (z-score) [31]: -0.331
